Compound activity: PubChem BioAssay, Center for Chemical Genomics, University of Michigan
Many of the other results were omitted from the sample, so hits are more common in it than they were.
Dicer inh = inhibitors of Dicer pre-microRNA processing, primary screen, biochemical, cat-ELCCA, chemiluminescence. actives 6% (n = 47,000). z-score at 25 µM. Endoribonuclease Dicer (Homo sapiens), Q9UPY3. cat-ELCCA pre-miR-21 Dicer processing; stronger effect = higher value; in the data active means z-score above about 3, passing the limit was not always enough;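 further: plate controls were vehicle for no effect and no enzyme for full effect; higher signal means more uncleaved substrate so more Dicer inhibition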
Target sequence (Q9UPY3 whole entry, looked up): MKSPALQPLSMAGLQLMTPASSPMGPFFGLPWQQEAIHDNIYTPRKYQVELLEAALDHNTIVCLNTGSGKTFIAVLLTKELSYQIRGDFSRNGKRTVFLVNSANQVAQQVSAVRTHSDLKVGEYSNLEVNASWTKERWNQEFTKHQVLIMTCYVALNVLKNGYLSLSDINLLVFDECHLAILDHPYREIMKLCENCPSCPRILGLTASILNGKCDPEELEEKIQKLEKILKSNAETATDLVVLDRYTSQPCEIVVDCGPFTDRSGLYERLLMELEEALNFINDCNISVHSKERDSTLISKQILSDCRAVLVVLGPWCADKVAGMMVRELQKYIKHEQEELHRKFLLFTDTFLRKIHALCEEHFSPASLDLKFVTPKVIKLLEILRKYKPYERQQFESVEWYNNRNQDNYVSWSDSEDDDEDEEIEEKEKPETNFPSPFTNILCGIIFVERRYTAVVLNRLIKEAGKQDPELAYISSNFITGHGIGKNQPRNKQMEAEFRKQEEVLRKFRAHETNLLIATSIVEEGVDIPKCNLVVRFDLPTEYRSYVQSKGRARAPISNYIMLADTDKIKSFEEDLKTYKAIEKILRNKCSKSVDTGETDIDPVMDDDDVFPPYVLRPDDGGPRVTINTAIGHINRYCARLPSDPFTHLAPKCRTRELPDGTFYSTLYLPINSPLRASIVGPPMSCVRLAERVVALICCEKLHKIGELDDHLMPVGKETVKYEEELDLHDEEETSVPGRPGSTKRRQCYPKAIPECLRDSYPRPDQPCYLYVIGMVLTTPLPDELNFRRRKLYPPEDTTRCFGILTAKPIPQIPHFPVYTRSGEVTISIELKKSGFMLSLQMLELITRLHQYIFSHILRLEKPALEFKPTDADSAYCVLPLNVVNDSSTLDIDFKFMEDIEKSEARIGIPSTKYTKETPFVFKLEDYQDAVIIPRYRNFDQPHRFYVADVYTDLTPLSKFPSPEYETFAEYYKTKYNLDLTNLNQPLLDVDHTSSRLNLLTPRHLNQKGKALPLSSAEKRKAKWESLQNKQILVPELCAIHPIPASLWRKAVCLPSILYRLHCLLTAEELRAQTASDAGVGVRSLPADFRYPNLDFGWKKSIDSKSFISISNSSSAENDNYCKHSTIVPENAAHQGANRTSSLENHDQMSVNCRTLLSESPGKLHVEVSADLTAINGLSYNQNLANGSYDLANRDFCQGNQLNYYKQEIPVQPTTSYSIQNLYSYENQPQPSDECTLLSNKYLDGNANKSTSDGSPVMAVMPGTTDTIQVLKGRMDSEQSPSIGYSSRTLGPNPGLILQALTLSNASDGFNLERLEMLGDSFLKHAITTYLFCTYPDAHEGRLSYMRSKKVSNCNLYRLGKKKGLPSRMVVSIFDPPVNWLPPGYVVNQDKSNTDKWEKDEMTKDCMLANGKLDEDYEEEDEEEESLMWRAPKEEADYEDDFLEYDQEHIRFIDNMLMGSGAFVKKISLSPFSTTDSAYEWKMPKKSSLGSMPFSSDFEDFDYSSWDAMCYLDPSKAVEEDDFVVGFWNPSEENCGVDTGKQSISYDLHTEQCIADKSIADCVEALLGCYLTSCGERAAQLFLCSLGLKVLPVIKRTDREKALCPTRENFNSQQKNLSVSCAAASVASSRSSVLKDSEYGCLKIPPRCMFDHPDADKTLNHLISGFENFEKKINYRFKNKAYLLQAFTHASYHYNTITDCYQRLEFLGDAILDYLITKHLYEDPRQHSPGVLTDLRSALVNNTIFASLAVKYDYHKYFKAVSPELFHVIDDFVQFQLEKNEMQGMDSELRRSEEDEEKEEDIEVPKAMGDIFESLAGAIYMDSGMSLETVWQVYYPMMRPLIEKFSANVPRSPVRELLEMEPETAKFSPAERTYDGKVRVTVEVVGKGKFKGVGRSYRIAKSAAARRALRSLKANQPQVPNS
* hit, by the source's call.

SMILES	Dicer inh
CCOC(=O)C(=CNc1ccc(-c2nnc(C(F)(F)F)o2)cc1C)C(=O)OCC	-1.4
O=c1oc2c(-c3cccc(F)c3)cc(O)cc2s1	5*
NC(=O)c1sc2nc3c(cc2c1N)CCCCC3	0.84
O=S1(=O)N=C(Nc2nnc(SCc3ccccc3Cl)s2)c2ccccc21	-0.88
COc1cc(Cl)c(NC(C)=O)c(Cl)c1	1
Cc1cc(C)cc(CC2CC(=O)N(c3ccccc3)C2=O)c1 (stereo not drawn)	-4.4
Cc1ccc(N=C(C#N)C2=C(O)c3ccccc3C2=O)cc1F	-0.88
O=C(CN1c2cccc3cccc(c23)S1(=O)=O)Nc1cccc(Br)c1	-1.4
Cc1cc(C)cc(NC(=O)NCC(O)c2ccccc2)c1 (stereo not drawn)	-1.9
Cc1ccsc1C1CC(=O)Oc2c1c(=O)n(C)c1ccccc21 (stereo not drawn)	-1.3
COC(=O)c1ccc(O)c(CSc2ccccn2)c1	0.13
NC1=NC(c2ccncc2)n2c(nc3ccccc32)N1 (stereo not drawn)	0.89
CCOC(=O)CSc1nc(C)c2cc(OC)ccc2n1	3.6*
O=C(Cn1cnc([N+](=O)[O-])n1)Nc1ccc(F)c(Cl)c1	-0.57
NC(=S)c1ncc(C(F)(F)F)cc1N1CCCC1	0.07
CC(=O)N1N=C(c2ccc(Br)cc2)OC1c1ccc([N+](=O)[O-])s1 (stereo not drawn)	-2.5
O=S(=O)(NCCCc1nc2ccccc2[nH]1)c1ccccc1	-1.3
N#CC1=C(N)Oc2n[nH]c(-c3ccccc3)c2C1c1ccc(Cl)cc1 (stereo not drawn)	-5.1
CC(C)(CC(=O)O)CC(=O)Nc1ccc2ccccc2n1	-1.6
CN1C(=O)C2(/C(=C(/O)c3ccc(Cl)cc3)C(=O)C(=O)N2CCN2CCOCC2)c2ccccc21 (stereo not drawn)	-0.98
Cc1ccc2[nH]c(=O)cc(C(=O)OCC(=O)c3ccc(Br)cc3)c2c1	-0.05
Fc1cc2[nH]c(=S)[nH]c2cc1Cl	4.2*
COc1ccc(-c2nc(SCc3ccccc3)n(S(C)(=O)=O)n2)cc1	5.2*
Cn1c2c(c(=O)n(C)c1=O)CN(CCCCCCO)CN2	-2.1
N/C(=N\C(=O)N1CCOCC1)c1ccccc1OC(F)(F)F	-0.73
SMILES	Dicer inh
O=C(O)c1ccc2nc(-c3ccccc3)c(-c3ccccc3)nc2c1	0.57
COC(=O)Cc1c(C(=O)OC)nnn1-c1ccc(Cl)cc1	2
O=C(NC(=S)Nc1ccccc1Cl)c1cnn2c(C(F)(F)F)cc(C(F)(F)F)nc12	0.93
CCOC(=O)c1ccc(N2N=C(C)CC2=O)cc1	-4
c1nc(Nc2ccc3c(c2)OCO3)c2[nH]cnc2n1	-2.2
Cn1ncc2c(N/N=C/c3ccc(Cl)cc3)ncnc21	1.2
Clc1ccc(-c2cc3ccccc3[nH]2)cc1	9.6
Cc1[nH]c2ccccc2c1C(=O)CSc1nnc(-c2ccco2)n1-c1ccccc1	4.7*
Nc1ccc(Sc2nc3ccccc3s2)cc1	5.2*
CCOc1ccccc1Oc1coc2cc(O)ccc2c1=O	3.3*
COCc1cc(=O)oc2cc(NS(C)(=O)=O)ccc12	1.2
Cc1ccc(/C=N/NC(=O)Cn2nc3n(c2=O)-c2ccccc2SC3)o1	1.3
S=C(Nc1ccc(Cl)cc1)Nc1ccc(Cl)cc1	1.8
CCCNC(=O)O/N=C(\N)c1c(-c2c(Cl)cccc2Cl)noc1C	4.5*
O=C(Nc1ccc(Cl)cc1)ON=C1CC2CCCC(C1)N2Cc1ccccc1	-1.5
Cc1ccc(C(=O)CSc2nc3ccccc3c(=O)[nH]2)cc1C	-0.87
Cc1ccccc1NC1=NS(=O)(=O)c2ccccc21	-2.4
CC(=O)NC(=S)NNC(=O)c1cccc([N+](=O)[O-])c1	-1.1
Cc1cc(C)n2ncc(/C(N)=N/OC(=O)c3ccccc3Cl)c2n1	-3.8
Brc1cccc(CSc2nc3ncccc3[nH]2)c1	1.2
O=C1C(=O)N(CCN2CCOCC2)C(c2cccs2)/C1=C(\O)c1ccc(F)cc1 (stereo not drawn)	0.17
CCC(C)NC(=O)c1nn2c(c1Cl)NC(c1ccc(Cl)cc1)CC2C(F)(F)F (stereo not drawn)	4.9*
CCn1c[n+](CC(O)COc2ccc(OC)cc2)c2cc(C)c(C)cc21 (stereo not drawn)	0.12
CCOC(=O)/C(C#N)=C1\NC=CC=C1OC(C)=O	0.58
CCc1ccc(C2C(C(=O)OCCOC)=C(C)NC3=C2C(=O)CC(c2ccc(OC)cc2)C3)cc1 (stereo not drawn)	0.27
SMILES	Dicer inh
Cn1c2c(c(=O)n(C)c1=O)CN(Cc1ccc(F)cc1)CN2	4.3*
COc1ccc(NC(CC(=O)C2CC2)c2ccccc2)cc1 (stereo not drawn)	-1.4
O=C(Nc1cccc2cccnc12)c1cccs1	-1.1
CC(C)(C)c1ccc(N2C(=O)CC(c3ccccc3)C2=O)cc1 (stereo not drawn)	5.3*
C=CCOc1ccc(C(Nc2ccccn2)c2ccc3ccc(C)nc3c2O)cc1 (stereo not drawn)	0.31
CCN1C(=O)SC(CC(=O)O)C1=O (stereo not drawn)	-0.41
Nc1ccccc1NC(=S)Nc1ccccc1C(F)(F)F	1.8
CCOc1cc(C2c3c(oc4ccc(F)cc4c3=O)C(=O)N2Cc2ccc(C)cc2)ccc1O (stereo not drawn)	1.7
CC(=O)Nc1nc2ccc(NC(=O)c3c([N+](=O)[O-])cnn3C)cc2s1	1.1
